Hit rate of the full screen: of about 4,300 compounds, about 4,000 (93%) were called active. The set was probably picked from earlier hits. A selection follows. A number with no mark means an inactive call.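 How the source made its calls: active means inhibition above its plate's cutoff, the mean test-well inhibition plus 3 SD (cut at about 4.8% in these data); inactive means the rest.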

A short description of the test: DNA CAG/GTC dye complex inhibitors – biochemical, fluorescence, TO-PRO-1 dye, d(CAG) DNA oligo, counter-screen for rCAG RNA repeat binder project (AID 652068).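 Further: 0% = DNA dye mix with DMSO and 100% = 100 µM mitoxantrone; hits displace the dye from DNA and so lower well fluorescence.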 Conditions: d(CAG) DNA oligo TO-PRO-1 dye displacement, at 3 µM, active compounds read high.
On to `Nc1[nH]c(=S)nc2nc(-c3ccccc3)c(-c3ccccc3)nc12`, for which the inhibition was 13.8% (active).

In the case of `CC(=N\NC(=O)c1cc(Br)ccc1O)/C(=N/O)C(=O)Nc1ccccc1`, the inhibition is 3.8%.

As to `O=C(O)c1ccc2c(c1)C(=O)N(c1ccc(/C=C/C(=O)c3ccccc3)cc1)C2=O`, the inhibition is 23.6% (active).

Consider `Cc1cccc(C)c1NC(=O)C(c1ccc(C(F)(F)F)cc1)n1c(=O)c(-c2ccco2)nc2ccccc21` (centres undefined), for which the inhibition is 7.75% (active).

With `Cc1ccc(C(=O)Oc2coc(CSc3nnc(NC(=O)c4cccs4)s3)cc2=O)cc1C`, the inhibition was 23.1% (active).

As to `CC1(C(=O)NS(=O)(=O)c2ccc3ccccc3c2)CCN1C(=O)C1(c2ccc(Cl)cc2)CCC1` (centres undefined), the inhibition is 31.7% (active).

As to `CCc1nnc(NS(=O)(=O)c2ccc(NC(=S)NC(=O)c3cccs3)cc2)s1`, the inhibition was 16.6% (active).

On to `COc1ccc(/C=C/C(=O)c2ccc(NS(=O)(=O)c3ccc(C)cc3)cc2)cc1O`, for which the inhibition is 18.4% (active).

Take `Cc1ccc(NC(=O)CSc2sc3c(O)cc(=O)[nH]c3c2C#N)cc1C`: the inhibition is 11.8% (active).

Consider `O=C(O)c1ccc(NN=CC2=C(N3CCOCC3)/C(=C/c3ccccc3)CC2)cc1`, for which the inhibition is 30.8% (active).

On to `Cc1ccc(NC(=O)Nc2nnc(-c3ccncc3)s2)cc1`, for which the inhibition was 13.7% (active).

On to `Cc1ccc(S(=O)(=O)N2[C@@H](c3ccccc3F)C(C(=O)O)=CC[C@H]2c2ccc(Cl)cc2)cc1`, for which the inhibition is 29.3% (active).

With `COc1ccccc1C1C(C#N)=C(N)Oc2c1c(-c1ccccc1)nn2-c1ccccc1` (centres undefined), the inhibition was 12% (active).

Turning to `Cc1ccc(NC(=O)CC2S/C(=N/N=C3\CCCc4ccccc43)NC2=O)cc1` (centres undefined), the inhibition was 17.1% (active).

Regarding `CCN(CC)C(=O)CSC(Nc1cccc(F)c1)=C(C#N)C#N`, the inhibition is 13.2% (active).

As to `CC(C)c1ccc(Nc2nnc(SCC(=O)c3nnc(-c4ccccc4)o3)s2)cc1`, the inhibition is 27.2% (active).

Take `Cc1c(CCC(=O)N[C@@H](CC(C)C)C(=O)O)c(=O)oc2c(C)c3oc4c(c3cc12)CCCC4`: the inhibition was 12.2% (active).

`CCc1ccc(N2CC(C(=O)Nc3ccc(S(=O)(=O)Nc4nccs4)cc3)CC2=O)cc1` (centres undefined): the inhibition is 16.7% (active).

In the case of `Oc1c(Cl)cc(Cl)c(Cl)c1Cc1c(O)c(Cl)cc(Cl)c1Cl`, the inhibition was 76.5% (active).

In the case of `CC(=O)Nc1ccc(S(=O)(=O)N(CCc2ccccc2)CC(=O)N/N=C/c2ccc(C(=O)O)cc2)cc1`, the inhibition is 5.27% (active).

For `CC[C@@H](C)[C@H](NC(=O)CCc1c(C)c2cc3c4c(oc3c(C)c2oc1=O)CCCC4)C(=O)O`, the inhibition was 14.9% (active).

On to `CCCCCCC(=O)Nc1nc(C)c(-c2csc(Nc3cc(Cl)ccc3OC)n2)s1`, for which the inhibition is 11.6% (active).

`Cc1ccc(NC(=S)NNC(=O)CSc2nnc(SCc3ccccc3Cl)s2)cc1`: the inhibition was 18.8% (active).

Consider `CSc1ccc(C=Nn2c(-c3ccc(F)cc3)n[nH]c2=S)cc1`, for which the inhibition is 11.3% (active).

Take `O=C(Nc1cccc(F)c1)c1cc(-c2ccco2)nc2ccccc12`: the inhibition was 3.28%.

Turning to `Cc1ccccc1-n1c(SCC(=O)Nc2cccc3ccccc23)nc(O)cc1=O`, the inhibition was 7.03% (active).

With `CC1CCCCN1S(=O)(=O)c1ccc(C(=O)Nc2nnc(-c3cccs3)o2)cc1` (centres undefined), the inhibition is 14.2% (active).

On to `COc1ccc(S(=O)(=O)NCCc2c[nH]c3ccccc23)cc1OC`, for which the inhibition was 0.56%.

On to `Cc1ccc(Cn2c(SCC(=O)N/N=C/c3ccccc3OCC(=O)O)nc3ccccc32)cc1`, for which the inhibition was 23% (active).

Turning to `CCOc1cc(/C=C(\C#N)c2nc(-c3cccs3)c(NC(C)=O)s2)ccc1O`, the inhibition was 16.7% (active).

For `Cc1cc(/C=C2/C(=N)N3C(=NC2=O)SN=C3S(C)(=O)=O)c(C)n1-c1ccccc1`, the inhibition is 53.2% (active).

`CC(C)c1nc(SCC(=O)Nc2cccc(C(=O)O)c2)c2c3c(sc2n1)CCCC3`: the inhibition is 20% (active).

Take `Cc1ccc(OCCC(=O)Nc2ccc(S(=O)(=O)Nc3nccs3)cc2)cc1`: the inhibition was 14.7% (active).

Consider `COc1ccc(NS(=O)(=O)c2cc(C(=O)Nc3ccccc3C(=O)O)ccc2C)cc1`, for which the inhibition was 18.6% (active).

As to `Cc1cc(C(=O)N/N=C/c2ccc(O)c([N+](=O)[O-])c2)c(C)n1-c1ccc(F)cc1`, the inhibition was 14.8% (active).

In the case of `O=C(N/N=C/c1c(Cl)[nH]c2ccccc12)c1sc2ccccc2c1Cl`, the inhibition was 17.5% (active).

`CC(C)=CCCC1(C)C=Cc2c(ccc3c2[nH]c2cc(O)c(C)cc23)O1` (centres undefined): the inhibition was 15.3% (active).

For `COCCNC(=O)Nc1ccc2nc(-c3ccco3)c(-c3ccco3)nc2c1`, the inhibition is 28.6% (active).

In the case of `COc1cccc(/C=N/Nc2ccc(S(=O)(=O)Nc3ccccc3C(=O)O)cc2[N+](=O)[O-])c1O`, the inhibition is 79.1% (active).

On to `CSc1nnc(NC(=O)c2nc(S(=O)(=O)Cc3ccc(C)cc3)ncc2Cl)s1`, for which the inhibition is 11.6% (active).

As for `CCCc1ccc(OCC(=O)NNC(=S)NC(=O)c2ccco2)cc1`, the inhibition was 14.4% (active).

Take `CC1(C(=O)NS(=O)(=O)c2ccc(C#N)cc2)CCN1C(=O)c1ccc(C2CCCCC2)cc1` (centres undefined): the inhibition was 14.9% (active).

For `COc1ccc(Cc2nnc(SCC(=O)Nc3ccc(C)c(Cl)c3)[nH]c2=O)cc1`, the inhibition is 24.4% (active).

With `CC(C(=O)Nc1ccc(O)c(C(=O)O)c1)N1C(=O)/C(=C/c2cccs2)SC1=S` (centres undefined), the inhibition is 42.3% (active).

For the compound `COC(=O)c1sc(-c2ccc(C(C)(C)C)cc2)cc1NC(=O)/C=C/C(=O)O`, the inhibition was 41.3% (active).

Consider `O=C(Nc1ccc(S(=O)(=O)Nc2nccs2)cc1)c1cccc(S(=O)(=O)N2CCOCC2)c1`, for which the inhibition was 5.67% (active).

For `Cc1c(C)c2c(OCC(=O)N[C@@H](C(=O)O)c3ccccc3)cc3c(c2oc1=O)CCC(C)(C)O3`, the inhibition is 12.5% (active).

On to `O=S(=O)(Nc1ccc(O)c2ccccc12)c1ccc(OC(F)(F)F)cc1`, for which the inhibition is 23.5% (active).

Consider `CCOC(=O)C1Nc2ccc(C(F)(F)F)cc2C2C=CCC12` (centres undefined), for which the inhibition is 9.84% (active).

(Values after PubChem BioAssay AID652068 (The Scripps Research Institute Molecular Screening Center, 2013).)
